In PubChem BioAssay (NCI) one finds growth data, which are given here for five molecules.

Where “and” joins values, the source holds several entries; their conditions need not be identical. Identical values can stand only once. This is part of a sample that, as a whole, favours compounds with a hit. Of some 83,000 tested, about 20% had one in any assay.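 Compound tested at a single concentration for 48 hours in 96-well plates; a percent growth value below 10 was scored as active.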 Calls of active or inactive are those of the source.

Among the test systems are SR leukemia; RPMI-8226 leukemia; OVCAR-8 ovarian; OVCAR-5 ovarian; OVCAR-4 ovarian; SK-OV-3 ovarian; IGROV1 ovarian; OVCAR-3 ovarian; HS 578T breast; NCI/ADR-RES ovarian; T-47D breast; BT-549 breast; MDA-MB-435 melanoma; SW-620 colon; MCF7 breast; HCT-116 colon; HCC-2998 colon; KM12 colon.
Assay in all cases: NCI-60 one-dose screen, 48 h (100 = growth as untreated, 0 = no growth, -100 = all killed)
What all share (settings): 10 µM unless noted

In the case of `CNc1ccc2nc3ccc(=[N+](C)C)cc-3sc2c1`, the growth with SR leukemia was 20.3% (inactive) and 28.5% (inactive); in the assay with RPMI-8226 leukemia it was 21.3% (inactive) and 8.61% (active); in the assay with OVCAR-8 ovarian, -15.7% (active) and -26.8% (active); with OVCAR-5 ovarian it was -8.49% (active) and -6.9% (active); in the assay on OVCAR-4 ovarian it was -14.7% (active); in the assay with SK-OV-3 ovarian it was 35.2% (inactive) and 18.6% (inactive). Also, the growth in the assay on IGROV1 ovarian was 3.81% (active) and -25.6% (active); in the assay with OVCAR-3 ovarian it was -7.57% (active) and -9.51% (active); in the assay with HS 578T breast it was -15% (active) and 20.2% (inactive); with NCI/ADR-RES ovarian, 2.25% (active) and 1.64% (active); in the assay with T-47D breast it was -12.4% (active) and -16.3% (active); in the assay on BT-549 breast, 49.1% (inactive). Besides, the growth with MDA-MB-435 melanoma was -63.5% (active) and -47% (active); in the assay with SW-620 colon, 0.782% (active) and 2.58% (active); in the assay on MCF7 breast, -65.8% (active) and -27.2% (active); with HCT-116 colon, -8.61% (active) and -49.3% (active); in the assay on HCC-2998 colon it was 31.5% (inactive) and 33.6% (inactive); in the assay with KM12 colon it was 18.2% (inactive) and 14.2% (inactive).
As to `O=C(O)CCCCc1ccc([N+](=O)[O-])cc1`, the growth with SR leukemia is 105% (inactive) and 89.5% (inactive); with RPMI-8226 leukemia it was 95.4% (inactive) and 87.7% (inactive); in the assay with OVCAR-8 ovarian it was 114% (inactive) and 102% (inactive); in the assay with OVCAR-5 ovarian, 116% (inactive) and 89.9% (inactive); in the assay on OVCAR-4 ovarian, 101% (inactive) and 106% (inactive); in the assay with SK-OV-3 ovarian it was 109% (inactive) and 106% (inactive). Besides, the growth is 98.1% (inactive) and 95.9% (inactive) in the assay on IGROV1 ovarian; 106% (inactive) and 121% (inactive) in the assay with OVCAR-3 ovarian; 127% (inactive) and 104% (inactive) with HS 578T breast; 101% (inactive) and 107% (inactive) with NCI/ADR-RES ovarian; 102% (inactive) and 107% (inactive) with T-47D breast; 100% (inactive) with BT-549 breast. Besides, the growth in the assay on MDA-MB-435 melanoma was 111% (inactive) and 113% (inactive); with SW-620 colon it was 96.4% (inactive) and 116% (inactive); with MCF7 breast, 92.4% (inactive) and 98.2% (inactive); with HCT-116 colon, 103% (inactive) and 102% (inactive); in the assay with KM12 colon, 91.1% (inactive) and 108% (inactive).
Turning to `Cc1cc(C)c(N)c(Br)c1`, the growth was 98.8% (inactive) and 100% (inactive) in the assay on SR leukemia; 100% (inactive) and 96.7% (inactive) in the assay with RPMI-8226 leukemia; 123% (inactive) and 106% (inactive) in the assay on OVCAR-8 ovarian; 101% (inactive) and 78.3% (inactive) in the assay on OVCAR-5 ovarian; 107% (inactive) and 88.6% (inactive) in the assay on OVCAR-4 ovarian; 102% (inactive) and 96% (inactive) with SK-OV-3 ovarian. Further, the growth with IGROV1 ovarian is 97.1% (inactive) and 97.7% (inactive); in the assay on OVCAR-3 ovarian, 117% (inactive) and 96.8% (inactive); in the assay on HS 578T breast, 121% (inactive) and 93.6% (inactive); in the assay on NCI/ADR-RES ovarian, 113% (inactive) and 69.2% (inactive); with T-47D breast it was 98.1% (inactive) and 87.3% (inactive); with BT-549 breast, 108% (inactive) and 88.8% (inactive). The growth in the assay on MDA-MB-435 melanoma was 114% (inactive) and 104% (inactive); in the assay on SW-620 colon, 111% (inactive) and 104% (inactive); in the assay with MCF7 breast, 103% (inactive); in the assay with HCT-116 colon it was 110% (inactive) and 95.8% (inactive); in the assay with HCC-2998 colon, 112% (inactive); with KM12 colon it was 106% (inactive) and 102% (inactive).
In the case of `O=C(N/N=C/c1cccc2ccccc12)C1CC1`, the growth is 93.6% (inactive) in the assay on SR leukemia; 85.6% (inactive) and 97.8% (inactive) in the assay on RPMI-8226 leukemia; 101% (inactive) and 98.5% (inactive) with OVCAR-8 ovarian; 122% (inactive) and 100% (inactive) in the assay on OVCAR-5 ovarian; 101% (inactive) in the assay on OVCAR-4 ovarian; 108% (inactive) and 117% (inactive) with SK-OV-3 ovarian. Further, the growth in the assay with IGROV1 ovarian is 118% (inactive) and 107% (inactive); in the assay with OVCAR-3 ovarian it was 113% (inactive) and 112% (inactive); with HS 578T breast, 109% (inactive) and 98.6% (inactive); in the assay on NCI/ADR-RES ovarian, 115% (inactive) and 97.8% (inactive); in the assay with T-47D breast it was 98.9% (inactive) and 109% (inactive); in the assay with BT-549 breast, 101% (inactive). Further, the growth with MDA-MB-435 melanoma is 117% (inactive) and 97.8% (inactive); with SW-620 colon it was 110% (inactive) and 102% (inactive); in the assay on MCF7 breast, 80.3% (inactive) and 87.5% (inactive); in the assay with HCT-116 colon, 106% (inactive) and 102% (inactive); with HCC-2998 colon, 104% (inactive) and 101% (inactive); in the assay with KM12 colon it was 108% (inactive) and 104% (inactive).
Turning to `Clc1nc(Oc2ccccc2)nc(-c2cn(-c3ccccc3)c3ccccc23)n1`, the growth with SR leukemia is -31.7% (active); in the assay on RPMI-8226 leukemia, 49.1% (inactive); with OVCAR-8 ovarian it was 38.8% (inactive); in the assay with OVCAR-5 ovarian, 101% (inactive); in the assay with OVCAR-4 ovarian it was 98.8% (inactive); in the assay with SK-OV-3 ovarian it was 103% (inactive). Besides, the growth with IGROV1 ovarian was 28.3% (inactive); with OVCAR-3 ovarian, 7.87% (active); in the assay on HS 578T breast, 44.1% (inactive); in the assay with NCI/ADR-RES ovarian, 84.9% (inactive); in the assay on T-47D breast, 89.8% (inactive); with BT-549 breast, 96.9% (inactive). Also, the growth in the assay with MDA-MB-435 melanoma was 38.2% (inactive); in the assay with SW-620 colon it was 12.4% (inactive); in the assay with MCF7 breast it was 88.5% (inactive); in the assay on HCT-116 colon, 58.5% (inactive); with HCC-2998 colon, 74.4% (inactive); in the assay on KM12 colon it was 89.6% (inactive).
